Source: the supplement of paper PMC9254222
In all, about 1,100 compounds were measured (“Wnt reporter firefly/Renilla luciferase ratio relative to plate median”: median about 1.1, highest 2% from about 1.6 on). This is one part of a sample in which the highest values are shown more often than they occur.

Test system: HEK293T (UBE3A T485A transfected, BAR Wnt reporter)
Assay: Wnt reporter firefly/Renilla luciferase ratio relative to plate median (fold (linear ratio)); higher = more Wnt/beta-catenin reporter activation
Conditions: 24 h
In short: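 Chemicals were robotically dosed at 0.01–100 uM for 24 h onto HEK293T cells, starting four hours after transfection with a BAR firefly luciferase Wnt reporter, TK-Renilla and an expression plasmid. The cells had been plated at 4500 cells/well in DMEM with 10% FBS at 37°C and 5% CO2. Following a Dual-Glo luciferase readout, the firefly/Renilla ratio served as the Wnt activity measure and raw Renilla as the cell health measure, both median-centred on each plate. Each value is the mean of four biological replicates.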

## COS(=O)(=O)[O-].Cn1c(-c2ccccc2)cc(-c2ccccc2)[n+]1C [Difenzoquat metilsulfate]
concentration: 0.01 uM
  Wnt reporter firefly/Renilla luciferase ratio: 0.771
concentration: 0.1 uM
  Wnt reporter firefly/Renilla luciferase ratio: 0.813
concentration: 1 uM
  Wnt reporter firefly/Renilla luciferase ratio: 1.1
concentration: 10 uM
  Wnt reporter firefly/Renilla luciferase ratio: 0.847
concentration: 100 uM
  Wnt reporter firefly/Renilla luciferase ratio: 0.425

## O=[N+]([O-])c1cc(C(F)(F)F)c(Cl)c([N+](=O)[O-])c1Nc1ncc(C(F)(F)F)cc1Cl [Fluazinam]
concentration: 0.01 uM
  Wnt reporter firefly/Renilla luciferase ratio: 0.902
concentration: 0.1 uM
  Wnt reporter firefly/Renilla luciferase ratio: 0.969
concentration: 1 uM
  Wnt reporter firefly/Renilla luciferase ratio: 1.24
concentration: 10 uM
  Wnt reporter firefly/Renilla luciferase ratio: 0.338

## Clc1cccc(Cl)c1Cl [1,2,3-Trichlorobenzene]
concentration: 0.1 uM
  Wnt reporter firefly/Renilla luciferase ratio: 1.09
concentration: 1 uM
  Wnt reporter firefly/Renilla luciferase ratio: 1.1
concentration: 10 uM
  Wnt reporter firefly/Renilla luciferase ratio: 1.05
concentration: 100 uM
  Wnt reporter firefly/Renilla luciferase ratio: 1.01

## N#CC(Br)Br [Dibromoacetonitrile]
concentration: 0.1 uM
  Wnt reporter firefly/Renilla luciferase ratio: 1.15
concentration: 1 uM
  Wnt reporter firefly/Renilla luciferase ratio: 1.01
concentration: 10 uM
  Wnt reporter firefly/Renilla luciferase ratio: 1.17
concentration: 100 uM
  Wnt reporter firefly/Renilla luciferase ratio: 1.19

## CCCCCCCCCc1ccc(O)cc1 [4-Nonylphenol]
concentration: 0.1 uM
  Wnt reporter firefly/Renilla luciferase ratio: 0.995
concentration: 1 uM
  Wnt reporter firefly/Renilla luciferase ratio: 0.971
concentration: 10 uM
  Wnt reporter firefly/Renilla luciferase ratio: 1.16
concentration: 100 uM
  Wnt reporter firefly/Renilla luciferase ratio: 0.953

## O=[N+]([O-])c1ccc(Cl)cc1 [1-Chloro-4-nitrobenzene]
concentration: 0.1 uM
  Wnt reporter firefly/Renilla luciferase ratio: 1.04
concentration: 1 uM
  Wnt reporter firefly/Renilla luciferase ratio: 1.2
concentration: 10 uM
  Wnt reporter firefly/Renilla luciferase ratio: 1.02
concentration: 100 uM
  Wnt reporter firefly/Renilla luciferase ratio: 1.38

## Nc1cc2c3c(c1)C(c1ccccc1)=N[C@@H](NC(=O)c1cccnc1)C(=O)N3CC2
concentration: 0.1 uM
  Wnt reporter firefly/Renilla luciferase ratio: 1.19
concentration: 1 uM
  Wnt reporter firefly/Renilla luciferase ratio: 0.977
concentration: 10 uM
  Wnt reporter firefly/Renilla luciferase ratio: 1.24
concentration: 100 uM
  Wnt reporter firefly/Renilla luciferase ratio: 0.802

## CC(C)(C)c1ccc(O)cc1 [4-tert-Butylphenol]
concentration: 0.1 uM
  Wnt reporter firefly/Renilla luciferase ratio: 0.97
concentration: 1 uM
  Wnt reporter firefly/Renilla luciferase ratio: 1.1
concentration: 10 uM
  Wnt reporter firefly/Renilla luciferase ratio: 0.863
concentration: 100 uM
  Wnt reporter firefly/Renilla luciferase ratio: 1.21

## CCCCCCCCCc1ccc(O)cc1 [4-Nonylphenol, branched]
concentration: 0.1 uM
  Wnt reporter firefly/Renilla luciferase ratio: 1.17
concentration: 1 uM
  Wnt reporter firefly/Renilla luciferase ratio: 1.09
concentration: 10 uM
  Wnt reporter firefly/Renilla luciferase ratio: 0.969
concentration: 100 uM
  Wnt reporter firefly/Renilla luciferase ratio: 1.71

## Clc1ccc(Cl)c(Cl)c1 [1,2,4-Trichlorobenzene]
concentration: 0.1 uM
  Wnt reporter firefly/Renilla luciferase ratio: 0.911
concentration: 1 uM
  Wnt reporter firefly/Renilla luciferase ratio: 0.886
concentration: 10 uM
  Wnt reporter firefly/Renilla luciferase ratio: 1.04
concentration: 100 uM
  Wnt reporter firefly/Renilla luciferase ratio: 1.57

## CCCCCCOC(=O)c1ccccc1C(=O)OCCCCCC [Dihexyl phthalate]
concentration: 0.1 uM
  Wnt reporter firefly/Renilla luciferase ratio: 1.05
concentration: 1 uM
  Wnt reporter firefly/Renilla luciferase ratio: 0.965
concentration: 10 uM
  Wnt reporter firefly/Renilla luciferase ratio: 1.29
concentration: 100 uM
  Wnt reporter firefly/Renilla luciferase ratio: 0.728

## COc1cccc(NCC(F)Cn2c3ccc(Br)cc3c3cc(Br)ccc32)c1 (stereo not given)
concentration: 0.01 uM
  Wnt reporter firefly/Renilla luciferase ratio: 0.859
concentration: 0.1 uM
  Wnt reporter firefly/Renilla luciferase ratio: 1.11
concentration: 1 uM
  Wnt reporter firefly/Renilla luciferase ratio: 1.28
concentration: 10 uM
  Wnt reporter firefly/Renilla luciferase ratio: 0.896
concentration: 100 uM
  Wnt reporter firefly/Renilla luciferase ratio: 1.01
